# PD-1 reversal – activators reversing PD-1 mediated T-cell inhibition; primary human CD4 T cells, PD-L1 beads, CellTiter-Glo 96 h; activation, % (concentration not given with the values); 29,000 tested, under 10 active; AID 2316; call rule not given here
# STK33 kin inh – blocks human STK33 kinase activity | hit rate 0.44% among 27,000 | ADP-Glo luminescence, MBP substrate | inhibition, % at 12.5 µM; in the data active = inhibition above about 20%; inconclusive = no clear call, values can overlap the other calls
# Target sequence (Q9BYT3 whole entry, looked up): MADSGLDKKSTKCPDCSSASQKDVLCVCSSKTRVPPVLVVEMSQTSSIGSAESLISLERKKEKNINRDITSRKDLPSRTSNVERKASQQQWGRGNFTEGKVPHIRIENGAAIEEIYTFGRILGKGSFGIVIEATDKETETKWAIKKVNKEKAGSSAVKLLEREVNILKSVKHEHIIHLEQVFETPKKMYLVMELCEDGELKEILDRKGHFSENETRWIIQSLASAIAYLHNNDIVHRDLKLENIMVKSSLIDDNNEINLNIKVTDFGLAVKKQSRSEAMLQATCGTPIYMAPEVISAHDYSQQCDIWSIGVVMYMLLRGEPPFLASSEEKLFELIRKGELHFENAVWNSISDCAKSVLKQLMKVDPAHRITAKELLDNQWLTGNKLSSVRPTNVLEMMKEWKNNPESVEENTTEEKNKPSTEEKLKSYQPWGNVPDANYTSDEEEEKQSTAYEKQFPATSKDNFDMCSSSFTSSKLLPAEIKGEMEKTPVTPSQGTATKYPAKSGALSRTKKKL
# NOMO-1 viab – STK33 inhibitor candidate reducing NOMO-1 cell viability; AID 2330; hit rate 7.5% among 37,000; NOMO-1 AML viability, CellTiter-Glo luminescence, 72 h; inhibition, % (no concentration beside the values); in the data active = inhibition above about 80%; inconclusive = no clear call, values can overlap the other calls
# A number is an active result; – = inactive; ? = inconclusive; · = no result given. Shown is part of a subset that was picked to be rich in hits.
SMILES,PD-1 reversal,STK33 kin inh,NOMO-1 viab
C[C@@H]1CN([C@@H](C)CO)C(=O)Cc2cc(NC(=O)Nc3ccc4c(c3)OCO4)ccc2O[C@@H]1CN(C)Cc1ccc(C(F)(F)F)cc1,–,·,94.6
C[C@H]1CN([C@@H](C)CO)C(=O)Cc2cc(NC(=O)Nc3ccc4c(c3)OCO4)ccc2O[C@@H]1CN(C)Cc1ccc(C(F)(F)F)cc1,–,–,?
Clc1ccc(-c2nnc(SCC3CC3)o2)cc1,–,–,–
O=C(COc1ccc(C(=O)Nc2ccccc2Cl)cc1)Nc1cc(Cl)cc(Cl)c1,–,–,–
COc1cccc(C(=O)NCCN=C2NS(=O)(=O)c3ccccc32)c1,–,–,–
Cc1cc(C)c(OCC(=O)Nc2cccc(NC(=O)c3ccccc3C)c2)c(Br)c1,–,–,–
Cc1ccnc(NC(c2ccsc2)c2ccc3ccc(C)nc3c2O)c1 (stereo not drawn),–,–,89
CC(=O)Nc1cccc(NC(=O)CSc2ccccc2[N+](=O)[O-])c1,–,–,–
COc1ccc2c(=O)cc(-c3ccccc3OC)oc2c1,·,–,–
CCOC(=O)CS(=O)(=O)c1nc(-c2ccc(F)cc2)cc(C(F)(F)F)n1,–,–,135
CC(C)NC(=O)Nc1ccc2c(c1)CC(=O)N([C@@H](C)CO)C[C@H](C)[C@@H](CN(C)Cc1ccc(-c3ccccc3)cc1)O2,–,–,–
COc1ccc(C(=O)NCc2ccc(C#N)cc2)cc1OC,–,·,–
Cc1cc(OCc2nc3ccccc3s2)ccc1NC(=O)Nc1cccc(Cl)c1,·,–,106.9
CCCCc1ccc(NC(=O)N=S2CCN(c3ncc(C(F)(F)F)cc3Cl)CC2)cc1,–,·,–
C[C@@H]1CN([C@H](C)CO)C(=O)Cc2cc(NC(=O)Nc3ccc(F)cc3)ccc2O[C@H]1CN(C)Cc1ccc(C(=O)Nc2ccccc2N)cc1,–,·,–
COc1ccc(NC(=O)CC2NCCNC2=O)cc1 (stereo not drawn),–,–,–
C[C@H]1CN([C@@H](C)CO)C(=O)Cc2cc(NC(=O)CCC(F)(F)F)ccc2O[C@@H]1CN(C)Cc1ccc(C(=O)Nc2ccccc2N)cc1,–,·,–
C[C@@H]1CN([C@@H](C)CO)C(=O)Cc2cc(NS(=O)(=O)c3ccc(F)cc3)ccc2O[C@@H]1CN(C)Cc1ccc(Oc2ccccc2)cc1,·,–,122.2
CC(C)NC(=O)Nc1ccc2c(c1)CC(=O)N([C@H](C)CO)C[C@H](C)[C@H](CN(C)Cc1ccc(C(F)(F)F)cc1)O2,·,·,–
O=C(COc1ccccc1Cl)Nc1ccc([N+](=O)[O-])cc1O,·,–,–
O=C(CC1(O)C(=O)N(Cc2ccc(Cl)cc2)c2ccccc21)c1cc2ccccc2oc1=O (stereo not drawn),–,–,120
CC(C)c1ccc(N2C=Nc3ccc(C(C)C)cc3C2)cc1,–,·,115
CC1=CC(O)C2/C=C/CCC3OC3(C)C(O)CC(=O)C23C(=O)NC(CC(C)C)C13 (stereo not drawn),–,–,–
O=C(COc1ccc([N+](=O)[O-])cc1)Nc1ccc2oc(-c3ccc(F)cc3)nc2c1,–,–,?
O=c1[nH]ncc(NCC2CCCO2)c1Cl (stereo not drawn),–,–,–
SMILES,PD-1 reversal,STK33 kin inh,NOMO-1 viab
CCc1ccc(C2C(C#N)=C(C)NC3=C2C(=O)CC(C)(C)C3)cc1 (stereo not drawn),–,·,86.1
C[C@@H]1CN([C@@H](C)CO)C(=O)c2cccc(NC(=O)CCCCCC(=O)Nc3ccccc3N)c2O[C@H]1CN(C)Cc1ccc2c(c1)OCO2,–,·,117
Cc1cc(Cl)cc(Cl)c1OCC(=O)Nc1ccc(Cl)c(-c2nc3ncccc3o2)c1,–,–,–
Cc1cc(O)cc(Oc2cc(C)cc(O)c2O)c1,–,–,–
CN1C(=O)C(c2c[nH]c3ccccc23)=C(c2c[nH]c3ccccc23)C1=O,–,–,–
C[C@H]1CN([C@@H](C)CO)C(=O)c2cc(NS(=O)(=O)c3ccc(F)cc3)ccc2O[C@H]1CN(C)Cc1ccc(-c2ccccc2)cc1,–,–,–
CN(C)c1ccc(/C=C2\C(=O)Nc3ccccc32)c2ccccc12,–,–,86
C(=N/n1cnnc1)/c1cccc2c1OCCCO2,–,–,–
COC(=O)C[C@H]1C(C)(C)[C@H](OC(C)=O)[C@]2(O)CC3=C4CC(=O)O[C@@H](c5ccoc5)[C@]4(C)CCC3[C@@]1(C)C2=O (stereo partly drawn),–,–,–
O=C1CN(/N=C/c2ccc([N+](=O)[O-])o2)C(=O)N1,–,–,–
C[C@H]1CC[C@@H]2[C@@H](C(=O)c3c(O)c([C@]4(O)CC[C@@H](O)[C@H]5O[C@H]54)c[nH]c3=O)[C@@H](C)C=C[C@H]2C1,–,–,121
O=C(CC1(O)C(=O)N(Cc2ccccc2)c2ccc(Cl)cc21)c1ccncc1 (stereo not drawn),–,–,117
COc1ccc(NC(=O)Nc2cccc3c2O[C@H](CN(C)Cc2ccc(C(F)(F)F)cc2)[C@@H](C)CN([C@@H](C)CO)C3=O)cc1,–,·,84.8
CC1OC(OC2C(CO)OC(OC(=O)[C@]34CCC(C)(C)CC3C3=CCC5[C@@]6(C)CC[C@H](OC7OC(C)C(OC8OCC(O)(COC9OCC(O)C(OC%10OCC(OC%11OCC(O)(CO)C%11O)C(O)C%10O)C9O)C8O)C(O)C7O)C(C)(C)C6CC[C@@]5(C)[C@]3(C)CC4)C(O)C2O)C(O)C(O)C1O (stereo partly drawn),–,–,99.9
N#Cc1cnc2c(C(N)=O)cnn2c1N,–,·,–
CCCn1c(NCCCO)nc2ccccc21,–,–,–
COc1ccc(/C=C/C(=O)c2cc(O)ccc2O)cc1,·,–,–
C[C@@H]1CN([C@H](C)CO)C(=O)c2cccc(NC(=O)Nc3ccc(F)cc3)c2O[C@H]1CN(C)Cc1ccc2c(c1)OCO2,–,·,96.7
COc1ccc(NC(=O)Nc2cccc3c2O[C@@H](CN(C)Cc2ccc(C(F)(F)F)cc2)[C@H](C)CN([C@@H](C)CO)C3=O)cc1,–,·,98.2
C[C@H](CO)N1C[C@H](C)[C@H](CN(C)Cc2ccc(Cl)c(Cl)c2)Oc2c(NC(=O)C3CCCCC3)cccc2C1=O,–,·,92
C=C1C(=O)O[C@@H]2[C@H]1[C@H](O)C[C@]1(C)[C@@H](O)CC=C(C)[C@@H]21,–,–,115
C[C@H]1CN([C@@H](C)CO)C(=O)Cc2cc(NS(=O)(=O)c3cccs3)ccc2O[C@H]1CN(C)Cc1ccc(Oc2ccccc2)cc1,–,–,–
NC(N)=NS(=O)(=O)c1ccc(N=Cc2ccccc2O)cc1,–,–,–
CN1C(=O)c2ccccc2NC(=O)[C@]12O[C@@H]2c1cccc(O)c1,–,–,–
Cc1ccc(C)c(NC(=O)CCn2cnc3ccccc3c2=O)c1,–,–,–
O=C(COc1cc(O)c2c(=O)c3ccccc3oc2c1)c1cccc([N+](=O)[O-])c1,–,–,–
C[C@@H]1CN([C@@H](C)CO)C(=O)c2cccc(NC(=O)NC3CCCCC3)c2O[C@@H]1CN(C)Cc1ccc(Cl)c(Cl)c1,–,·,100
CC(Sc1nc2ccccc2[nH]1)C(=O)Nc1ccc(S(N)(=O)=O)cc1 (stereo not drawn),–,–,–
Cc1ccc(C(=O)CC2(O)C(=O)N(CCCC#N)c3ccccc32)o1 (stereo not drawn),–,–,–

# Compound activity deposited in PubChem BioAssay by Broad Institute.
